High-throughput results (PubChem)
Rows were chosen to be rich in hits. Some 12% of all compounds tested hit in one or more screens of this group.
HP1b binding inh – inhibitors of HP1-beta chromodomain binding to methylated histone tails | AlphaScreen HP1-beta / biotin-H3K9me3 peptide binding | Potency, µM (series often up to 114 µM), inactives show at the highest dose activity change, negative = inhibition, usual class: inhibitors | P83916 | 0.56% of 390,000 active | AID 540317; further: nearly all actives have a fitted effect of over 70% in size
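AlphaScreen: HP1-beta (50 nM) preformed 30 min with biotin-H3(1-18)K9me3 peptide (50 nM) in PBS pH 7.4, 0.01% Tween-20. Compound added for 30 min at RT, then streptavidin donor/nickel chelate acceptor beads (10 ug/mL) for 30 min.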
JMJD2A Tudor – JMJD2A Tudor domain (human) inhibition; AlphaScreen JMJD2A-Tudor / H3K4me3 peptide binding; O75164; 4.4% of 390,000 active; Potency, µM (titrated, usually from 114 µM), for inactives: top-dose activity change, negative = inhibition, usual class: inhibitors; AID 504339; further: on the % scale 0 is the no-effect control and ±100 the full control effect; nearly all actives have a fitted effect of over 50% in size
G9a block – inhibitors of human histone lysine methyltransferase G9a; Q96KQ7; G9a H3K9 monomethylation, AlphaScreen, 2 h; Potency, µM (titrated, usually from 102 µM), for the others: at the highest dose activity, negative = inhibition, hits mostly inhibitors; 8.8% of 350,000 active; AID 504332; further: on the % scale 0 is the no-effect control and ±100 the full control effect; nearly all actives have a fitted effect of over 75% in size
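Step 1: enzyme (final 20 nM) with compound, 15 min RT. Step 2: substrate peptide 500 nM and SAM 20 uM, 2 h RT. Step 3: anti-H3K9me1 antibody and AlphaScreen beads, 10 min, then plate read.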
Sfp PPTase inh – blocks B. subtilis Sfp PPTase activity | AID 1490 | Biochemical Sfp PPTase activity, qHTS | Q9F4F7 | Potency, µM, without a hit: largest response in the series, negative = inhibition, most hits filed as inhibitors | 3.5% of 310,000 active;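 further: the enzyme is Sfp with the accession as filed and its product quenches rhodamine fluorescence; 0% = enzyme reaction without inhibitor and -100% = no enzyme wells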
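Buffer: 50 mM Hepes-Na pH 7.6, 10 mM MgCl2, 0.01% Nonidet P-40, 0.01% BSA. Enzyme 15 nM, pre-exposed to compound 15 min; substrates then added and fluorescence change tracked over 30 min.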
BAZ2B inh – inhibitors of human BAZ2B bromodomain. Q9UIF8. AlphaScreen BAZ2B-H3K14Ac peptide displacement. Potency, µM (highest dose often 114 µM), for the others: at the top dose activity change, negative = inhibition, hits mostly inhibitors. 4.4% of 360,000 active; further: on the % scale 0 is the no-effect control and ±100 the full control effect; nearly all actives have a fitted effect of over 60% in size
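AlphaScreen displacement: compounds (up to 110uM) incubated 30 min at room temperature with a preformed 50 nM BAZ2B/50 nM biotinylated H3K14Ac peptide complex in PBS pH 7.4 with Tween-20. Donor and acceptor beads at 10 ug/mL final added, 20 min light-protected before reading.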
PLK1 PBD block – inhibitors of human PLK1 polo-box domain binding. Plk1 PBD binding of FITC phosphopeptide, fluorescence polarization. Potency, µM, for inactives: max response, negative = inhibition, actives largely listed as inhibitors. 2.8% of 360,000 active; further: series mostly up to about 57 µM; on the % scale 0 is the no-effect control and ±100 the full control effect; nearly all actives have a fitted effect of over 65% in size
Target sequence (P53350 whole entry, looked up, the tested form may be a part): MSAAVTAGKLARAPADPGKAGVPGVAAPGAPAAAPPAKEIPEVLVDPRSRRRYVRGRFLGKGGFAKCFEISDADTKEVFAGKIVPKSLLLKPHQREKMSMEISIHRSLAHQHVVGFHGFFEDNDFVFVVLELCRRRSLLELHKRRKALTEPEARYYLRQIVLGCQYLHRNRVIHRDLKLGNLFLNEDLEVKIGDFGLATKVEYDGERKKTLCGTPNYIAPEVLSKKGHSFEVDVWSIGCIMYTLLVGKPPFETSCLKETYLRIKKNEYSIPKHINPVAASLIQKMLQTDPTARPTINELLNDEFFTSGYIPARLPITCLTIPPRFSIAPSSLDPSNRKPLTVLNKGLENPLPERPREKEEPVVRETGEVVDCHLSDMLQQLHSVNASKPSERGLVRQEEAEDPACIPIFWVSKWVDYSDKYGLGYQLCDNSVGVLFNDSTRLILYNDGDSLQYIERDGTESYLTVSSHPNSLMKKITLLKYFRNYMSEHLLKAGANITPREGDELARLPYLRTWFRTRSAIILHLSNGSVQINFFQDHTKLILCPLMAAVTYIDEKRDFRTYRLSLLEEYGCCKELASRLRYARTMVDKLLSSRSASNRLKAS
* = called active by the depositor; ? = inconclusive; nt = no result shown; ! = not active in a repeat; [ ] = another dose, or the depositor's remark. The call rests on the fitted dose curve; in most records, active means well fitted curve in the direction sought with a large enough effect; inconclusive means small, poorly fitted or top-dose-only effect, or another doubt; inactive means no such curve, though single readings can be large; an effect the other way counts as inactive or inconclusive. Potency means the concentration at half of the fitted maximal effect.

SMILES	HP1b binding inh	JMJD2A Tudor	G9a block	Sfp PPTase inh	BAZ2B inh	PLK1 PBD block
Cc1cc(C)c2c(NC(=O)CCl)nn(C)c2n1	12%	-12%	-22%	16%	-13%	2%
CCCCCn1c(N)c(-c2nc3ccccc3o2)c2c([N+](=O)[O-])nn(C)c(=O)c21	21%	45µM*	-34%[59 µM]	3%	?	-29%
O=C(O)c1ccc(N/N=C/c2ccc(C(F)(F)F)cc2)cc1	-7%	-35%	35µM*	-1%	?	?
CCCCCNCc1cccn1C	6%	-30%	8%[59 µM]	10%	-37%	-11%
COc1ccc(C(=O)Nc2ccccc2C(=O)N2CCOCC2)cc1Br	25%[57 µM]	-4%	nt	2%	-4%	27µM*
O=S(=O)(NCc1cccnc1)c1cccc2nsnc12	11%	-9%	32µM*	9%	5%	-10%
O=C(Nc1ccccc1)Nc1ncc([N+](=O)[O-])s1	-1%[57 µM]	-31%	45µM*	-6%	?	?
CCN(C/C=C/c1ccccc1OC)Cc1ccccc1	?	20µM*	nt	-13%	?	-22%
Cc1c(Cl)cccc1NC(=O)CC(Cc1ccccc1)C(=O)O (stereo unspecified)	16%	-20%	24%	21%	4%	6%
COc1ccc(S(=O)(=O)N2CCN(Cc3ccccc3OC)CC2)cc1	nt	nt	nt	nt	nt	-1%
O=C(c1cccc(F)c1)N1CCC2(CCN(Cc3cc(C(F)(F)F)cc(C(F)(F)F)c3)CC2)CC1	nt	nt	?	22%	nt	nt
CCOc1cccc(/C=N/NC(=O)c2cccnc2)c1O	58%	89µM*	32%	20%	32µM*	-4%
C=CCC1(O)CCOc2ccccc21 (stereo unspecified)	nt	nt	nt	-15%	nt	nt
CC(C)c1ccc(NC2CCCN(C(=O)c3ccc4nccnc4c3)C2)cc1 (stereo unspecified)	13%	-25%	79µM*	13%	-26%	-7%
CCc1nc(SCC(=O)Nc2ccc(N(C)C)cc2)c2ccccc2n1	1%	-33%	10µM*	?	-30%	0%
Cc1c(NC(=O)CC(=O)Nc2c(C)n(C)n(-c3ccccc3)c2=O)c(=O)n(-c2ccccc2)n1C	12%	-15%	2%[59 µM]	16%	-6%	-6%
O=C(NCc1ccc2c(c1)OCO2)c1cc(=O)[nH]c2ccccc12	38%	-2%	-2%[12.7 µM]	-11%	0%	-3%
COc1ccc(-n2c(C)cc(-c3cn4cccc(C)c4n3)c2C)cc1	-11%	?	?	7%	40µM*	-5%
O=C(NNc1cccc(Cl)n1)c1ccc(Cl)nc1	39%	?	12%[59 µM]	-3%	12%	-9%
O=C1C=C(Nc2cccc3cccnc23)c2ccccc2C1=O	?	56µM*	35µM*	-25%	56µM*	-11%
Cc1cccc2cc(C(c3nnnn3CC3CCCO3)N3CCCC4(CCCCC4)C3)c(=O)[nH]c12 (stereo unspecified)	nt	nt	-10%[59 µM]	21%	5%	nt
CCCCCn1c(=N)n(CC(O)COc2ccccc2OC)c2ccccc21 (stereo unspecified)	9%	-25%	-50%	25µM*!	-9%	-9%
O=C(NNS(=O)(=O)c1ccccc1)C1CCN(S(=O)(=O)c2ccccc2)CC1	30%	-4%	22µM*	-13%	4%	?
Cc1ccc(O)c(C(=O)c2cnc3c(c2)CN(C)C(=O)N3)c1	-10%	-16%	?	-10%	-8%	-16%
COc1ccc2c(c1O)-c1ccccc1CCN(C)C2	28%	-13%	-46%[59 µM]	15%	-17%	-2%
SMILES	HP1b binding inh	JMJD2A Tudor	G9a block	Sfp PPTase inh	BAZ2B inh	PLK1 PBD block
O=C(Nc1nc(-c2cccs2)cs1)C1=COCCO1	?	14µM*	10%	-15%	1%	3.4µM*
NC(=O)c1ccc(NC(=O)COC(=O)CC23CC4CC(CC(Br)(C4)C2)C3)cc1	23%	-21%	nt	nt	nt	-2%
Cc1c(C)n(CCN(C)C)c2ccc(C(=O)OCCN(C)C)cc12	9%	-7%	14µM*	2%	-26%	2%
CC1(NC(=O)c2cc(-c3cccs3)nn2-c2ccccc2)CCS(=O)(=O)C1 (stereo unspecified)	7%	-17%	-7%	nt	13%	-6%
O=C(CC(CC(=O)c1ccccc1)C(=O)O)c1ccccc1	21%	-11%	?	3%	-28%	-7%
Cc1ccccc1CNC(=O)CN1CCSc2ccccc21	-3%[57 µM]	?	-32%[59 µM]	nt	?	nt
O=C(c1cccs1)c1no[n+]([O-])c1C(=O)c1cccs1	-38%	?	10µM*	32µM*	?	?
CCOc1ccc(S(=O)(=O)N2CCC(N3CCN(Cc4ccc(F)cc4)C(=O)C3=O)CC2)cc1	17%	-11%	-1%[59 µM]	nt	4%	nt
CCCCNc1c(-c2cccc(-c3ccc(OC)cc3)c2)nc2ccc(C)cn12	-14%	25µM*	10%[2.33 µM]	nt	45µM*	-9%
Clc1ccc(CSc2nnc(-c3ccccn3)n2Cc2ccco2)c(Cl)c1	20%	?	50µM*	50µM*	-5%	-17%
Cc1cccc(OCCCC(=O)N2CCCc3ccccc32)c1C	120%	82%	82%[59 µM]	?	113%	-2%
O=C1Nc2ccc(Br)cc2/C1=N\N=C\C1=C(N2CCOCC2)C(=C/c2ccccc2)/CC1	5µM*	3.2µM*	nt	nt	nt	-9%
Cc1ccc(NC(=O)Cn2cc(C(=O)c3ccco3)c3ccccc32)cc1	87%	-7%	?	nt	29%	nt
Cc1cc(OCC(=O)NCCO)ccc1Cl	47%	-12%[57.1 µM]	-5%[59 µM]	3%	1%	-12%
CN(O)/C=c1/ccc2c(n1)C(=O)C=CC=2	15%	20µM*	10µM*	-9%	7.9µM*	-5%
N#C/C(=C(/O)c1ccc(-c2cccc([N+](=O)[O-])c2)o1)c1nc2ccccc2s1	-6%	?	45µM*	35µM*	45µM*	21µM*
